{
  "source": "PubChem BioAssay",
  "data": [
    {"test": "reducers of endogenous Her2 protein level, primary screen, SKBR3 breast tumor cells, AlphaScreen, ATP viability (AID 461);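 note: percent of carrier control wells set as 100% viability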", "details": "18-24 h, measured here: SKBR3 viability, ATP luminescence, at 10 µM", "units": {"viability": "%"}, "values": [
      {"compound": "COC(=O)c1ccc(CSc2nc(-c3ccc(OC)cc3)nc3c2c(=O)n(C)c(=O)n3C)o1", "viability": 100},
      {"compound": "COC(=O)c1[nH]c2cc(OC)ccc2c1NC(=O)CN1CCOCC1", "viability": 116},
      {"compound": "NC(=O)CSc1nnc(-c2ccc(O)cc2)n1Cc1ccco1", "viability": 108},
      {"compound": "COc1ccccc1NC(=O)C1=C(C)Nc2nc(CCCO)nn2C1c1cccnc1", "note": "(stereo not given)", "viability": 132},
      {"compound": "CCOc1ccc(NC(=O)c2ccc3c(c2)N(Cc2ccc(F)cc2)C(=O)CS3=O)cc1", "note": "(stereo not given)", "viability": 90},
      {"compound": "CCn1c(=O)cc(OCC(=O)NC2CCCCC2)c2ccccc21", "viability": 86},
      {"compound": "COc1ccc(OC)c(C(=O)CSc2nnc(-c3ccc(OC)c(OC)c3)o2)c1", "viability": 104},
      {"compound": "Cc1nc(Nc2nc(=O)c3ccccc3n2C)nc2c(C)cccc12", "viability": 122},
      {"compound": "CC(C)(C)OC(=O)NCCc1nnc(SCC(=O)c2ccc(Cl)cc2)o1", "viability": 97.5},
      {"compound": "CCSc1nnc(NC(=O)C2CCCN(S(=O)(=O)c3cnc[nH]3)C2)s1", "note": "(stereo not given)", "viability": 105},
      {"compound": "O=C1CC(Cc2ccccc2)C(=O)N1CCCn1ccnc1", "note": "(stereo not given)", "viability": 101},
      {"compound": "Cc1ccc(CSC2=NCCN2C(=O)c2ccco2)cc1", "viability": 95.5},
      {"compound": "O=C1c2ccccc2C(=O)N1Cc1nc2ccccc2c(=O)n1CCN1CCOCC1", "viability": 97.5},
      {"compound": "c1cn(CC2(Cn3ccnc3)COC2)cn1", "viability": 103},
      {"compound": "c1cncc(-c2nnc3n2N=C(c2cccs2)CS3)c1", "viability": 90.5},
      {"compound": "CCOC(=O)N1CCN(c2c(N3CCc4ccccc4C3)c(=O)c2=O)CC1", "viability": 87},
      {"compound": "COC(=O)CC1SCCNC1=O", "note": "(stereo not given)", "viability": 92},
      {"compound": "O=C(NCc1ccc(F)cc1)C1CCN(C(=O)NCc2ccccc2)CC1", "viability": 115},
      {"compound": "Cc1ccc(-n2nnnc2SCC(=O)N2CCN(C(=O)c3ccco3)CC2)c(C)c1", "viability": 119},
      {"compound": "CCOC(=O)c1cc2c(=O)n3cccc(C)c3nc2n(CCc2ccccc2)c1=N", "viability": 82},
      {"compound": "CC(=O)c1ccc(NS(=O)(=O)c2ccccc2)cc1", "viability": 95},
      {"compound": "Cn1c(-n2c(-c3ccco3)nc3ccccc3c2=O)nc2ccccc21", "viability": 83},
      {"compound": "O=C(CSc1ncnc2c1cnn2Cc1ccccc1)Nc1ccc2c(c1)OCCO2", "viability": 109},
      {"compound": "Cc1cc(C)n(-c2nc3c(c(=O)n(Cc4ccc(Cl)c(Cl)c4)c(=O)n3C)n2C)n1", "viability": 103},
      {"compound": "O=C(O)C1CCCN1C(=O)Nc1ccc(F)cc1", "note": "(stereo not given)", "viability": 87},
      {"compound": "COc1ccc(-n2nnc3c(=O)n(C/C=C/c4ccccc4)cnc32)cc1", "viability": 116},
      {"compound": "CCc1ccc(CNCc2cccnc2)cc1", "viability": 91},
      {"compound": "O=C(CSc1nnc(-c2ccc(Br)o2)n1Cc1ccccc1)c1ccccc1F", "viability": 81.5},
      {"compound": "Cc1sc2c(c1C)CN(C1CC(C)(C)NC(C)(C)C1)CN2C(=O)c1ccco1", "viability": 86.5},
      {"compound": "N#Cc1c(NC(NC(=O)c2ccco2)C(=O)c2ccccc2)sc2c1CCCC2", "note": "(stereo not given)", "viability": 86.5},
      {"compound": "Cc1c(NC(=O)C(C)OC(=O)COc2cccc3c2OC(C)(C)C3)c(=O)n(-c2ccccc2)n1C", "note": "(stereo not given)", "viability": 112},
      {"compound": "COc1cccc(-c2noc(C3CCCN(C(=O)Cc4ccccc4)C3)n2)c1", "note": "(stereo not given)", "viability": 95},
      {"compound": "O=C(c1ccccc1Br)N1CCN(c2ccccc2)CC1", "viability": 85},
      {"compound": "CCOC(=O)C1CCN(c2c(NCCN3CCN(c4ccccc4)CC3)c(=O)c2=O)CC1", "viability": 87.5},
      {"compound": "O=C(CSc1nc(-c2ccccc2)cs1)NCc1ccco1", "viability": 100},
      {"compound": "COc1ccc(NS(=O)(=O)c2c(C)[nH]c(=O)[nH]c2=O)c(OC)c1", "viability": 88.5},
      {"compound": "CC1CCN(C(=O)CN2C(=O)C(C)(C)Oc3ccc(C(=O)NC4CCCC4)cc32)CC1", "viability": 82},
      {"compound": "Cc1cc(=O)n2nc(-c3ccccc3)sc2n1", "viability": 101},
      {"compound": "CCOC(=O)C1CCN(c2c(N3CCCCCC3)c(=O)c2=O)CC1", "viability": 97},
      {"compound": "C=CCn1c(SCC(=O)c2ccc(OC)cc2)nnc1C(C)NC(=O)c1cccs1", "note": "(stereo not given)", "viability": 102}
    ]}
  ]
}
